LmPK inhibitor: qHTS Assay for Inhibitors of Leishmania Mexicana Pyruvate Kinase (LmPK); Q27686; purified LmPK, Kinase-Glo ATP luminescence, 1 h; Potency, µM (top dose mostly 57.5 µM), most hits filed as inhibitors; hit rate 0.37% among 290,000
Target sequence (Q27686 whole entry, looked up): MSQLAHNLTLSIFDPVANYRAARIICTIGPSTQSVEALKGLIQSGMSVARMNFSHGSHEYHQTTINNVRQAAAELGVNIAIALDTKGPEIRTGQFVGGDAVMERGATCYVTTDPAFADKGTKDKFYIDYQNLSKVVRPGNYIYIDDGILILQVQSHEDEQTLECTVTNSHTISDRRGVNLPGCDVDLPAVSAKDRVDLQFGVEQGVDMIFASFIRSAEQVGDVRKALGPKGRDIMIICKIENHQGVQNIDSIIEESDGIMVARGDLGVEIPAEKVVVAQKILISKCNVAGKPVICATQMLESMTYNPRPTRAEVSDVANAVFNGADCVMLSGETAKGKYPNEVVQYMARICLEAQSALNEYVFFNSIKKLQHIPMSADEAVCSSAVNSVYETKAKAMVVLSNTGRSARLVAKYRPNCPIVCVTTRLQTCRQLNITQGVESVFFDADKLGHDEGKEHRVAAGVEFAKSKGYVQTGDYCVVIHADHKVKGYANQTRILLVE
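Purified LmPK (0.1 nM) with 0.5 mM PEP and 0.1 mM ADP in imidazole buffer pH 7.2 with MgCl2/KCl, 1 h at room temperature. ATP formed was read by luciferase luminescence and normalized to no-enzyme and uninhibited controls.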
NS1 inh: qHTS Assay for Inhibitors of Influenza NS1 Protein Function. AID 2326, 2010. hit rate 0.4% among 270,000. Potency, µM (series often up to 46.1 µM); calls by dose curve; further: actives are rising curves; nearly all actives have a fitted effect of over 50% in size
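Read-out: OD600 growth recovery of NS1-expressing budding yeast. Cells grown overnight at 30C in -URA glucose medium, washed, resuspended and diluted 1:100 in 2% galactose assay medium, pH 6.0. Same strain lacking NS1 served as positive control.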
RE007 growth inh: qHTS Assay for Inhibitors of the HIV-1 protein Vpr; S. pombe RE007 Vpr strain, BacTiter-Glo ATP luminescence, 24 h; Potency, µM (titrated, usually from 92.2 µM), most hits filed as inhibitors; hit rate 0.21% among 360,000; AID 651644, 2012; active means well fitted falling curve with a large enough effect; inconclusive means small, poorly fitted or top-dose-only effect; inactive means no such curve, though single readings can be large or run the other way; further: nearly all actives have a fitted effect of over 50% in size
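Fission yeast strain RE007, carrying one chromosomally integrated HIV-1 vpr copy, was seeded at OD 0.01 in PMG+AL medium with 23 nL pinned compound. After 24 h at 30 °C and 99% humidity, viability was read by BacTiter-Glo luminescence.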
Sm TGR inh: qHTS Assay for the Inhibitors of Schistosoma Mansoni Peroxiredoxins. Schistosoma mansoni thioredoxin glutathione reductase (TGR), Q962Y6. purified TGR, DTNB reduction, TNB absorbance 405 nm. Potency, µM (doses to about 114 µM), most hits filed as inhibitors. hit rate 3% among 360,000. AID 485364, 2010; further: nearly all actives have a fitted effect of over 60% in size
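First, TGR (20 nM dispensed) and NADPH were mixed with compound. Second, a 15 min room-temperature incubation followed. Third, further NADPH and then DTNB were added to start the reaction. Finally, TNB absorbance was monitored kinetically.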
TbPYK inhibitor: qHTS of Trypanosoma Brucei Inhibitors; TbPYK enzyme, Kinase-Glo Plus ATP luminescence, 45 min; hit rate 0.12% among 410,000; AID 624173, 2012; Potency, µM (top dose mostly 76.8 µM), hits mostly inhibitors; pyruvate kinase (Trypanosoma brucei), Q57TT1; further: nearly all actives have a fitted effect of over 50% in size
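Readout: single end-point luminescence (Kinase-Glo Plus, 10 min). Reaction conditions were TbPYK/substrate plus 130 uM ADP, 45 min at RT, pH 7.2 TEA buffer. No-enzyme wells served as controls, and data were normalized before concentration-response fitting.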
Giardia FBPA inh: qHTS Assay for Inhibitors of Fructose-1,6-bisphosphate Aldolase from Giardia Lamblia | purified Giardia FBPA | hit rate 0.71% among 290,000 | A8B2U2 | Potency, µM (series often up to 59.6 µM), actives largely listed as inhibitors; further: nearly all actives have a fitted effect of over 55% in size
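Giardia FBPA (40 nM reagent) was preincubated 10 min at RT with compound (up to 57.5 uM final), then substrate plus GAPDH/TPI/NAD/arsenate coupling system with diaphorase/resazurin was added; resorufin fluorescence (525/598 nm) was read after 20 min.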
Flu NS1 inh: Assay for Inhibitors of Influenza NS1 Protein Function: Hit Validation. shares compounds with NS1 inh. activity change, negative = inhibition, % at 32.9 µM. influenza NS1 function cell assay, 15-point titration. 1,400 tested, under 10 active; calls by dose curve
Flu PR8 replic: Assay for Inhibitors of Influenza NS1 Protein Function: Influenza virus replication assay in MDCK cells infected with virus A/PR/8/34; shares compounds with NS1 inh; MDCK infected influenza A/PR/8/34, virus titer TCID50; hits give low values; virus titer (log TCID50), log10 TCID50 at 5 µM; hit rate 30% among 95; AID 504647, 2011; call rule not given here
Hits are given with their value; . = inactive; ? = inconclusive; / = no result given; [ ] = remark or other dose. An excerpt weighted towards active compounds, which were near 3.5% of everything screened. Unless noted, the call rests on the fitted dose curve; in most records, active means well fitted curve in the direction sought with a large enough effect; inconclusive means small, poorly fitted or top-dose-only effect, or another doubt; inactive means no such curve, though single readings can be large; an effect the other way counts as inactive or inconclusive.

SMILES	LmPK inhibitor	NS1 inh	RE007 growth inh	Sm TGR inh	TbPYK inhibitor	Giardia FBPA inh	Flu NS1 inh	others
Cc1c(N=Cc2cccs2)c(=O)n(-c2ccccc2)n1C	.	14µM	.	.[11.4 µM]	.	.	.
CCC(C(=O)NCCc1ccccc1)n1nc(C)c2sc3ccccc3c2c1=O (stereo not drawn)	/	/	/	.	.	/	/
COc1ccc2c(c1)C(c1ccccc1)=NNC(c1ccco1)=N2	.	?	.	.	.	.	.
COc1ccc(NC(=O)CN2C(=O)CSc3ccc(S(=O)(=O)N(C)C)cc32)cc1OC	/	/	/	.	.	/	/
CCCC[C@H](CN(N=O)[C@@H](Cc1ccccc1)CN(C)N=O)N(CCc1ccccc1)N=O	.	.	.	.	.	.	/
O=C(/C=C/c1ccco1)NC(=S)Nc1cc(-c2nc3ccccc3s2)ccc1Cl	.	10µM	.	?	.	.	.
COc1ccc(C2CC(c3ccccc3)=NN2C(=O)COC(=O)c2cc(S(=O)(=O)N3CCOCC3)ccc2Cl)cc1 (stereo not drawn)	.	10µM	.	.	.	.	.
CC1=C(C(=O)Nc2ccccc2)C(c2cccs2)n2nc(SCc3ccccc3)nc2N1 (stereo not drawn)	/	/	/	.	.	/	/
CCn1c(N2CCN(CC(=O)c3c(C)n(C)c4ccc(OC)cc34)CC2)nc2c1c(=O)[nH]c(=O)n2C	.	11.2µM	.	?	.	.	.
O=C(NCc1cccc(Br)c1)c1cnn(-c2ccc(F)cc2)c1-n1cccc1	/	/	/	.	.	/	/
C=CCNC(=O)c1ccc(-c2cccc([N+](=O)[O-])c2)o1	.	.	.	?	.	.	/
COc1ccc(S(=O)(=O)NCCc2ccco2)cc1OC	.	3.2µM	.	.	.	.	.
COc1ccc(N2C(=O)/C(=C\c3ccco3)N=C2SCC(=O)NC(C)C)cc1Cl	.	.	.	.	.	.	/
COc1cc(OC)c(Nc2nc3ccccc3nc2-n2nc(C)cc2C)cc1Cl	/	/	/	.	.	/	/
Cc1ccccc1C(=O)Nc1nnc(S(=O)(=O)N2CCCc3ccccc32)s1	/	/	/	.	.	/	/
CC(C)CCNC(=O)NC(=O)CSc1nnc2ccccn12	.	4.47µM	.	.	.	.	.
CCOc1ccc(NC(=O)CCS(=O)(=O)c2ccc3c(c2)CCCN3C(C)=O)cc1	.	11µM	.	?	.	.	.
COc1cc(Cl)c(C)cc1NC(=O)c1ccc(CN2C(=O)CCn3nc(C)cc32)cc1	/	/	/	.	.	/	/
Cc1ccc(-c2nnc(-c3ccccc3)c(-c3ccccc3)n2)cc1	.	.	.	.	.	.	/
COc1cc(/C=C2/C(=O)NN(c3cccc(Cl)c3)C2=O)cc(OC)c1O	.	?	.	?	.	.	/
COc1ccccc1CNC(=O)CC(c1ccc(F)cc1)N1Cc2ccccc2C1=O (stereo not drawn)	/	/	/	.	.	/	/
Fc1ccc(Cn2nnnc2CN2CCC(n3nnc4cc(C(F)(F)F)ccc43)CC2)cc1	.	5.01µM	.	.	.	.	?
COc1ccc(CN2C(=O)CC(=O)NC2=O)cc1	.	3.55µM	.	?	.	.	.
COc1ccc(S(=O)(=O)Nc2cccc(C(C)=O)c2)cc1Br	.	.	.	/	.	.	/
CCOC(=O)CC(NC(=O)c1cc2c(=O)n3cccc(C)c3nc2s1)c1ccc(OCC(C)C)c(OC)c1 (stereo not drawn)	/	/	/	.	.	/	/
SMILES	LmPK inhibitor	NS1 inh	RE007 growth inh	Sm TGR inh	TbPYK inhibitor	Giardia FBPA inh	Flu NS1 inh	others
CCCCCCCCCCCCCCCC(=O)OCC(COP(=O)(O)O)OC(=O)CCCCCCCCCCCCCCC (stereo not drawn)	/	/	/	/	/	.	/
CCOC(=O)CSc1nc2c(sc3ccccc32)c(=O)n1CCc1ccccc1	/	/	/	.	.	/	/
Cc1ccc(Nc2nc(=O)c3cccnc3s2)cc1	.	.	.	.	.	.	/
CCOc1ccc(NC(=O)C(NS(=O)(=O)c2ccc3c(c2)CCN3C(C)=O)C(C)C)cc1 (stereo not drawn)	/	/	/	.	.	/	/
O=C(C[n+]1cccc(C(=O)Nc2ccccc2)c1)c1ccc([N+](=O)[O-])cc1	.	2.51µM	.	.	.	.	.	Flu PR8 replic=.
O=C(N/N=C/c1ccc(N2CCOCC2)s1)c1ccc(NS(=O)(=O)c2cccs2)cc1	.	10µM	.	?	.	.	.
CCOC(=O)C1=C(c2ccccc2)OC(N)=C(C#N)C1c1cccnc1 (stereo not drawn)	.	/	.	.	.	.	/
Cc1c(Cl)cnc(NC(=O)COC(=O)c2cccc(S(=O)(=O)N3c4ccccc4CC3C)c2)c1Cl (stereo not drawn)	.	11.2µM	.	.	.	.	.
O=C(c1ccc2c(c1)OCO2)[C@@H]1[C@@H]2C(=O)N(C3CCCCC3)C(=O)[C@@H]2C2c3ccccc3C=CN21 (stereo partly drawn)	.	13µM	.	.	.	?	.	Flu PR8 replic=.
Cc1ccc(Cl)cc1N1CCN(C(=O)Cn2cnc3sc(C)c(S(=O)(=O)N4CCC(C)CC4)c3c2=O)CC1	/	/	/	.	.	/	/
CC[C@@H](C)[C@H]1O[C@]2(CC[C@@H]1C)C[C@@H]1C[C@@H](C/C=C(\C)[C@@H](O[C@H]3C[C@H](OC)[C@@H](O[C@H]4C[C@H](OC)[C@@H](O)[C@H](C)O4)[C@H](C)O3)[C@@H](C)/C=C/C=C3\CO[C@@H]4[C@H](O)C(C)=C[C@@H](C(=O)O1)[C@]34O)O2	/	7.08µM	/	/	/	.	.
CCOC(=O)c1cc(OC(=O)c2cccnc2)n(-c2ccccc2)n1	.	2µM	/	.	/	.	?
O=C(NNc1nc(-c2ccccc2)cs1)c1ccco1	.	4µM	.	.	.	.	.
Cc1cc(C)c(NN=c2c(=O)c3ccccc3c2=O)c(C)c1	.	.	?	.	.	.	/
CCOC(=O)c1cnc(-c2ccccc2)nc1C(F)(F)F	.	/	.	.	.	.	/
CCOc1ccc2[nH]c(=O)c(CN(Cc3ccc(F)cc3)C(=O)c3ccco3)cc2c1	.	11.2µM	.	.	.	.	.
